Inconclusive results are not listed. Activity calls are given as the source filed them. Unless noted, calls follow the shape of the dose curve; as a rule, active = well fitted curve in the direction sought with a large enough effect; inconclusive = small, poorly fitted or top-dose-only effect, or another doubt; inactive = no such curve, though single readings can be large; an effect the other way counts as inactive or inconclusive.
Legend:
[1] = molecular target: Alpha-galactosidase (Coffea arabica) (UniProt Q42656); assay: Counterscreen for Glucocerebrosidase Inhibitors: qHTS Assay for Coffee Bean alpha-Galactosidase at pH 4.5 (AID 957); also: series mostly up to about 77 µM
Method in brief: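 Coffee bean alpha-galactosidase 2 nM, substrate 4-MU-alpha-Gal 80 uM, pH 4.5 citrate/Tween-20, 20 min RT. Cpd titration 0.7 nM–77 uM. Stop pH 10, fluorescence 365/440 nm; Hill-equation AC50.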

[2] = molecular target: Pyruvate kinase PKM (Homo sapiens) (UniProt P14618); assay: qHTS Assay for Activators of Human Muscle Pyruvate Kinase (AID 954; active = well fitted curve in the direction sought with a large enough effect, not every such curve was filed as active)
Method in brief: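 Purified human PKM2 (0.1 nM) with 0.5 mM PEP (Km) and 0.1 mM ADP in 50 mM imidazole pH 7.2, KCl, MgCl2, 1 h at room temperature; ATP formed read by coupled luciferase luminescence. Normalized to no-enzyme/110 uM thiadiazolimine inhibition; 0.3 nM enzyme column for activation.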

[3] = MultiTox-Fluor Cytotoxicity Assay - LYMP1-002 - Live Cells (AID 955); also: potency is read from the fitted curve at half-maximal effect
Method in brief: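 Read-out is live-cell protease activity (cell-permeant GF-AFC substrate, fluorescence Ex/Em=405/510), where a decrease indicates acute toxicity. Human lymphoblastoid cells were treated 16 hours at 37 C in a concentration series, and AC50 values came from standard Hill modelling.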

[4] = MultiTox-Fluor Cytotoxicity Assay - LYMP1-003 - Dead Cells (AID 961); also: nearly all actives have a fitted effect of over 70% in size; also: potency is read from the fitted curve at half-maximal effect
Method in brief: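 LYMP1-003 human lymphoblastoid cells (2500/well) exposed to compound 16 h at 37 C in complete medium; dead-cell protease read with bis-AAF-R110 fluorescence (Ex/Em 485/520) after 60 min at room temperature. Normalized to DMSO and 15 uM tetraoctylammonium bromide; AC50 from Hill fit.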

[5] = Cell Viability - LYMP1-003 - Assay at 24 hr (AID 963); also: potency is read from the fitted curve at half-maximal effect
Method in brief: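 Cells seeded at 2500/well, 5 hr at 37 C; compounds added; 24 hr at 37 C; CellTiter-Glo added, 30 min room temperature; luminescence read. Decrease in ATP taken as cytotoxicity, AC50 from Hill modelling.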

[6] = Cell Viability - LYMP1-003 - Assay at 40 hr (AID 964); also: potency is read from the fitted curve at half-maximal effect; nearly all actives have a fitted effect of over 60% in size
Method in brief: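 Cells were seeded at 2500 per well and incubated 5 hr at 37 C. Compounds were added across a concentration series and left 40 hr at 37 C. CellTiter-Glo was added for 30 min at room temperature before luminescence reading.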

[7] = Cell Viability - LYMP2-003 (AID 965);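 also: cells exposed to compounds for 24 h before reading; nearly all actives have a fitted effect of over 50% in size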; also: potency is read from the fitted curve at half-maximal effect
Method in brief: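 qHTS, human lymphoblastoid line, 2500 cells/well, complete medium. 24 h drug, 37 C. ATP-based luminescent readout; Hill-fit AC50.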

[8] = Cell Viability - LYMP2-004 (AID 966); also: nearly all actives have a fitted effect of over 65% in size; also: potency is read from the fitted curve at half-maximal effect
Method in brief: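 Cells seeded 2500/well, rested 5 hr at 37 C, dosed across a concentration series, incubated 24 hr at 37 C, then CellTiter-Glo added for 30 min at room temperature and luminescence read. Hill fitting gave AC50.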

[9] = Cell Viability - LYMP2-017 (AID 972); also: nearly all actives have a fitted effect of over 55% in size; also: potency is read from the fitted curve at half-maximal effect
Method in brief: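 2500 cells/well, 5 h 37 C; cpd 24 h 37 C in complete medium; CellTiter-Glo, 30 min RT; luminescence (ATP). AC50 via Hill fit, qHTS.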

[10] = Cell Viability - LYMP2-019 (AID 973); also: nearly all actives have a fitted effect of over 55% in size; also: potency is read from the fitted curve at half-maximal effect
Method in brief: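 Luminescent ATP read-out (CellTiter-Glo, 30 min room temperature) served as the viability measure after 24 hr treatment of lymphoblastoid cells at 37 C. Concentration-response data were fitted to the Hill equation for AC50.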

[11] = MultiTox-Fluor Cytotoxicity Assay - LYMP1-001 - Live Cells (AID 947); also: potency is read from the fitted curve at half-maximal effect
Source text: NIH Chemical Genomics Center [NCGC]
NIH Molecular Libraries Screening Centers Network [MLSCN]
National Institutes of Environmental Health Sciences [NIEHS]
National Toxicology Program [NTP]
We have developed a 1536-well cell-based assay for quantitative high throughput screening (qHTS) against a number of cell lines to determine in vitro cytotoxicity of small molecules. This particular assay uses a human lymphoblastoid cell line (LYMP1-001) purchased from Coriell Institute.
NCGC Assay Protocol Summary:
The MultiTox-Fluor Cytotoxicity Assay (Promega) is a homogeneous method to simultaneously measure the relative number of live and dead cells in culture by detecting changes in cell membrane integrity. There are two fluorogenic peptide substrates in the assay reagent. Viable cells are determined when the cell-permeant substrate (GF-AFC) enters the cell and is cleaved by protease from live cells resulting in liberated fluorophore. This live-cell protease activity restricted to viable cells is proportional to cell number. The dead cells are determined by using fluorogenic cell-impermeant peptide substrate (bis-AAF-R110) which cleaved by dead cell proteases leaking from damaged cell membrane.
Using the MultiTox-Fluor Cytotoxicity Assay, the relative number of live cells was measured in the lymphoblastoid cell line with complete culture medium following compound treatment for 16 hours. The assay was performed in opaque black Kalypsys 1536-well plates. In the screen, tetraoctylammonium bromide was used as positive control. Library compounds were measured for their ability to cause acute toxicity in the cell line, as reflected by a decrease in live cell protease activity, in a concentration-dependent manner. […] AC50 values were determined from concentration-response data modeled with the standard Hill equation.
qHTS protocol for MultiTox-Fluor Cytotoxicity assay
[Step] [Parameter] [Value] [Description]
1. Reagent; 5 uL; 2500 lymphoblastoid cells/well
2. Time; 5 hr; 37 C incubation
4. Controls; 23 nL; Tetraoctylammonium bromide 6.4pM to 92 uM
5. Time; 16 hr; 37 C incubation
6. Reagent; 5 uL; MuliTox-Fluor Assay reagent
7. Time; 60 min; Room Temperature
8. Detection; live-cell fluorescence (Ex/Em=405/510); EnVision plate reader
Keywords: cell viability, cytotoxicity, lymphoblastoid cell line, fluorescence, NTPHTS, NTPHTS_NCGC, NIEHS, EPA, DSSTox, MLSMR, MLSCN, NIH Roadmap, qHTS, NCGC

[12] = Cell Viability - LYMP1-002 - Assay at 16 hr (AID 948); also: potency is read from the fitted curve at half-maximal effect
Method in brief: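 In this qHTS, lymphoblastoid LYMP1-002 cells (human) receive compounds for 16 hr at 37 C. Viability is taken from CellTiter-Glo ATP luminescence, and AC50 derives from standard Hill fits.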

[13] = MultiTox-Fluor Cytotoxicity Assay - LYMP1-003 - Live Cells (AID 962); also: potency is read from the fitted curve at half-maximal effect
Method in brief: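 qHTS, 1536-well; 2500 cells/well LYMP1-003; 5 hr 37 C settle; cpd 16 hr 37 C; MultiTox-Fluor reagent 60 min RT; live-cell protease fluor. 405/510; Hill-fit AC50; tetraoctylammonium bromide pos. ctrl.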

[14] = Cell Viability - LYMP2-009 (AID 968); also: nearly all actives have a fitted effect of over 55% in size; also: potency is read from the fitted curve at half-maximal effect
[15] = Cell Viability - LYMP2-011 (AID 969); also: nearly all actives have a fitted effect of over 60% in size; also: potency is read from the fitted curve at half-maximal effect
Method in brief: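 2500 cells/well, 5 hr 37 C; compound added, 24 hr 37 C; CellTiter-Glo 30 min RT; luminescence. qHTS concentration-response, Hill-equation AC50. Tetraoctylammonium bromide positive control.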

[16] = Cell Viability - LYMP2-013 (AID 970); also: nearly all actives have a fitted effect of over 55% in size; also: potency is read from the fitted curve at half-maximal effect
Method in brief: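 qHTS; 2500 lymphoblastoid cells/well; 5 hr 37 C settle; cpd 24 hr 37 C; CellTiter-Glo, 30 min RT; luminescence. AC50 = Hill fit.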

[17] = Cell Viability - LYMP2-015 (AID 971); also: nearly all actives have a fitted effect of over 55% in size; also: potency is read from the fitted curve at half-maximal effect
Method in brief: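 Luminescent ATP read-out (CellTiter-Glo) served as the viability measure after lymphoblastoid cells were exposed to compounds for 24 hours at 37 C. Concentration-response data were fitted with the Hill equation to give AC50.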

[18] = Cell Viability - LYMP2-021 (AID 974); also: potency is read from the fitted curve at half-maximal effect
Method in brief: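 Plate 2500 lymphoblastoid cells per well and incubate 5 hr at 37 C. Add compounds over a concentration range and incubate 24 hr at 37 C. Add CellTiter-Glo, wait 30 min at room temperature, read luminescence.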

[19] = MultiTox-Fluor Cytotoxicity Assay - LYMP1-002 - Dead Cells (AID 960); also: nearly all actives have a fitted effect of over 60% in size
Method in brief: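 LYMP1-002 cells 2500/well; 5 hr 37 C pre-incubation; compound 16 hr 37 C; MultiTox-Fluor reagent 60 min RT; dead-cell fluor Ex/Em 485/520. Norm. to DMSO (0%) vs 15 uM tetraoctylammonium bromide (100%); Hill AC50.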

[20] = Cell Viability - LYMP2-005 (AID 967); also: series mostly up to about 92 µM
Method in brief: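 Luciferase-based ATP quantitation served as the viability measure in human lymphoblastoid LYMP2-005 cells exposed to test compounds for 24 h at 37 C in complete culture medium. Potency (AC50) was obtained by fitting concentration-response curves with the Hill equation.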

Measured: Potency

Alpha-galactosidase (Coffea arabica), sequence (Q42656 whole entry, looked up): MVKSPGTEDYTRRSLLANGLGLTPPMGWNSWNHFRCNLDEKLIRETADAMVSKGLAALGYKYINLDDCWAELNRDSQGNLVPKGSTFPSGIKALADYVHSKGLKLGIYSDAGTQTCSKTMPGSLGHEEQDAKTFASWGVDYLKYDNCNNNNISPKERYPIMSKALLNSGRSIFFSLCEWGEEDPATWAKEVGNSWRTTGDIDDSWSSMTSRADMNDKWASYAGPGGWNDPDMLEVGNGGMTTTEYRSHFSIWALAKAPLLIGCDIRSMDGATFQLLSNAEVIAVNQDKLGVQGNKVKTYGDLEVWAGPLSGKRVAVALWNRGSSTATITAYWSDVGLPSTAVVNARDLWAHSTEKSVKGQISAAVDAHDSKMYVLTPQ
Pyruvate kinase PKM (Homo sapiens), sequence (P14618 whole entry, looked up): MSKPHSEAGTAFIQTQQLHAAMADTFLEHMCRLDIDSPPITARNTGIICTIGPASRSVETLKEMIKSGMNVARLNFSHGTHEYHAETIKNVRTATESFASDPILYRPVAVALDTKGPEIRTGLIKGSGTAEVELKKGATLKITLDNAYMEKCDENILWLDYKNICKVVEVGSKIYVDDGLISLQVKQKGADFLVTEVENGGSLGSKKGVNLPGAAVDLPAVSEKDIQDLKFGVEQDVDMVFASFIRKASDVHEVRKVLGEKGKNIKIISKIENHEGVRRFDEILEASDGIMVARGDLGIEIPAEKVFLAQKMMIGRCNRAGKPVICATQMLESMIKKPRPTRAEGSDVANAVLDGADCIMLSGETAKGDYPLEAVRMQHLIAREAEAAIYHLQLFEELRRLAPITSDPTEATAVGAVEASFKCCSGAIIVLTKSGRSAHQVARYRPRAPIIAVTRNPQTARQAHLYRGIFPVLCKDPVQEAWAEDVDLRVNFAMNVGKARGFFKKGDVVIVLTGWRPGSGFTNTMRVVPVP

CC1=C(CC(=O)O)c2cc(F)ccc2/C1=C\c1ccc(S(C)=O)cc1 (centres undefined)
inactive: [1]

CSc1ccc(C(=O)c2[nH]c(=O)[nH]c2C)cc1
inactive: [1]

C[C@H](N)[C@H](O)c1ccc(O)c(O)c1
inactive: [2]

C[n+]1cc2c3c(ccc2c2ccc4cc5c(cc4c21)OCO5)OCO3
inactive: [1]

COC(=O)C1=C(C)NC(C)=C(C(=O)OC)C1c1ccccc1[N+](=O)[O-]
active: [3] 31.6 µM | [4] 50.1 µM | [5] 50.1 µM | [6] 39.8 µM | [7] 50.1 µM | [8] 31.6 µM | [9] 50.1 µM | [10] 79.4 µM

COc1ccc(C(=O)N2CCCC2=O)cc1
inactive: [2]

CN(C)CCN(Cc1cccs1)c1ccccn1
inactive: [1]

CCCCCCCCCCCC[N+](C)(C)CCOc1ccccc1
active: [11] 25.1 µM | [12] 15.8 µM | [3] 10 µM | [4] 12.6 µM | [13] 31.6 µM | [5] 12.6 µM | [6] 31.6 µM | [7] 50.1 µM | [14] 31.6 µM | [15] 39.8 µM | [16] 31.6 µM | [17] 31.6 µM | [9] 39.8 µM | [10] 39.8 µM | [18] 39.8 µM

COc1nc(C)nc(Cl)c1NC1=NCCN1
inactive: [1]

O=C(O)c1cccnc1Nc1cccc(C(F)(F)F)c1
inactive: [1]

CCCn1cnc2c1c(=O)n(CCCCC(C)=O)c(=O)n2C
inactive: [1]

CNC(=O)Oc1cccc2ccccc12
inactive: [11] | [12] | [3] | [19] | [4] | [13] | [5] | [7] | [8] | [20] | [14] | [15] | [16] | [17] | [9] | [10] | [18]

— PubChem BioAssay (NCATS)
